Cycloheximide cs: Cycloheximide Counterscreen for Small Molecule Inhibitors of Shiga Toxin. cell reporter, cycloheximide protein synthesis inhibition counterscreen. max response, %. actives 12% (n = 300,000); in the data active means max response mostly above about 13%, no sharp cut-off; inactive means mostly below about 14%; further: read at 38.3 µM for the half of the compounds with a filed dose; 0% is about no effect
SARS PLP yeast: qHTS of Yeast-based Assay for SARS-CoV PLP; Potency, µM (top dose mostly 32.9 µM), inactives show at the highest dose activity, positive = growth rescue, hits mostly activators; S. cerevisiae expressing SARS-CoV PLpro, growth rescue; actives 0.19% (n = 330,000); calls by dose curve; further: potency means the concentration at half of the fitted maximal effect; 0% is about no effect; nearly all actives have a fitted effect of over 55% in size
AMA1 RON2 block: qHTS for Inhibitors of AMA1-RON; Towards Development of Antimalarial Drug Lead: Primary Screen | Plasmodium falciparum AMA1 (3D7) - RON2 peptide interaction | AlphaScreen AMA1-biotinylated RON2 peptide binding | Potency, µM (titrated, usually from 58.2 µM), for inactives: at the top dose activity change, negative = inhibition, actives largely listed as inhibitors | actives 0.2% (n = 360,000) | AID 720542, 2013;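 further: potency means the concentration at half of the fitted maximal effect; 0% = vehicle wells and -100% = peptide control; nearly all actives have a fitted effect of over 45% in size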
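AMA1 (3D7) with his tag at 25 nM final met compounds first, then biotinylated RON2 peptide at 25 nM; detection used donor plus acceptor beads, 10 µg/mL apiece, read by AlphaScreen after 30 min at room temperature.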
Pf growth 96h: Primary qHTS for delayed death inhibitors of the malarial parasite plastid, 96 hour incubation | actives 6.9% (n = 320,000) | AID 504834, 2011 | P. falciparum luciferase reporter growth, 96 h | Potency, µM (series often up to 28.7 µM), for inactives: top-dose activity change, negative = inhibition, actives largely listed as inhibitors; further: potency means the concentration at half of the fitted maximal effect; on the % scale 0 is the no-effect control and ±100 the full control effect
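Two parasite generations (96 h, 37 C, 5% CO2) of compound exposure in infected erythrocytes (0.05% parasitemia, 2% hematocrit). Luciferase-reporter P. falciparum; decreased luminescence indicates inhibited growth, aimed at apicoplast-acting delayed death.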
Pf growth 48h: Primary qHTS for delayed death inhibitors of the malarial parasite plastid, 48 hour incubation; P. falciparum luciferase growth in erythrocytes, 48 h; actives 5.9% (n = 310,000); Potency, µM (titrated, usually from 28.7 µM), inactives show at the top dose activity change, negative = inhibition, hits mostly inhibitors; further: potency means the concentration at half of the fitted maximal effect; on the % scale 0 is the no-effect control and ±100 the full control effect
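Luciferase-expressing parasites in RBCs, 2% Hct / 0.1% parasitemia final; RPMI 1640 + 0.5% Albumax; 37 C, 5% CO2, one generation; luminescence read-out, lower signal = inhibition.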
Shiga toxin inh: A qHTS for Small Molecule Inhibitors of Shiga Toxin | Vero cells, Shiga toxin protein synthesis inhibition reporter | inhibition, % at 38.7 µM | actives 9.2% (n = 290,000) | AID 2315, 2010; in the data active means inhibition mostly above about 28%, no sharp cut-off; inactive means mostly below about 43%; further: 0% is about no effect
* marks the source's active call; other numbers are inactive results; ? = inconclusive; . = no result given; [ ] = dose if it differs, or a comment. Only some compounds are listed: those with a hit (about 19% of all), similar ones and a draw of the others. Unless noted, the call rests on the fitted dose curve; in most records, active means well fitted curve in the direction sought with a large enough effect; inconclusive means small, poorly fitted or top-dose-only effect, or another doubt; inactive means no such curve, though single readings can be large; an effect the other way counts as inactive or inconclusive.

SMILES	Cycloheximide cs	SARS PLP yeast	AMA1 RON2 block	Pf growth 96h	Pf growth 48h	Shiga toxin inh
O=C(CSc1nc(=O)n2ccccc2n1)NCc1ccccc1Cl	.	-5.4%	9.1%	7.0%	?	.
COc1ccccc1-n1c(SCC(=O)Nc2cc(C)on2)nc2c(c1=O)SCC2	3.1	-0.4%	5.4%	?	?	-2.8
CCC(=O)c1cn(CC(=O)Nc2ccccc2Cl)c2ccccc12	0.7	-3.6%	14.2%	163.2%	?	2.7
COc1ccc(Cn2nnnc2CN2CCc3ccccc3C2)cc1	-6.9	-3.6%	-8.9%	13.1µM*	.	-14.7
O=C(c1ccc2c3n(nc2c1)-c1ccccc1CO3)N1CCOCC1	30.9*	-15.9%	-4.4%	119.4%	248.2%	58.3*
O=c1c2oc3ccccc3c2ncn1Cc1ccccc1Cl	17.2	.	-1.4%	.	?	50.6
Cc1cccc(C(=O)Nc2ccc(C(=O)c3ccccc3)cc2)c1	.	.	-15.8%	.	.	.
O=C(/C=C/c1ccccc1)N1CCN(c2cccc(Cl)n2)CC1	-2.5	-0.4%	-6.9%	3.1%	0.0%	-4.6
O=[N+]([O-])c1cccc(NC(=S)Nc2nc(-c3ccc(Cl)cc3Cl)cs2)c1	0.2	1.1%	.	0.0%	5.86µM*	19.8
CCOC(=O)C1CCN(C(=O)c2ccc3c(=O)n4nc(Nc5cc(C)ccc5C)sc4nc3c2)CC1	3.8	4.1%	-0.8%	2.94µM*	?	-3.3
O=C(CCN=C1NS(=O)(=O)c2ccccc21)OCc1nnc(-c2ccccc2)o1	.	2.4%	25.6%	38.5%	2.2%	.
CCCc1c(C)[nH]c2ccc(C(=O)O)cc2c1=S	-1.6	2.0%	-17.1%	-2.9%	20.9%	14.4
Clc1cccc(/C(Cc2nc3ccccc3[nH]2)=N\Nc2ccccc2)c1	54.1*	.	18.5%	?	-84.2%	54.7*
CCOC(=O)c1c(-n2c(C)cc(C=O)c2C)sc2c1CCCC2	-3.4	-12.3%	-15.2%	?	?	-2.0
Cc1cc(/C=C(\C#N)C(=O)OCC#N)c(C)n1CC(C)C	28.1*	-1.2%	8.7%	?	13.9%	59.5*
Cc1ccc(NS(=O)(=O)c2cccc(C(=O)NCC(c3ccco3)N3CCCC3)c2)cc1 (centres undefined)	.	2.0%	20.5%	?	13.1µM*	.
O=C(CN1CCCC1)Nc1ccc(NC(=O)Nc2ccccc2)cc1	39.3*	3.8%	1.7%	.	-3.1%	54.0*
CC(C)c1nnc(NC(=O)c2sc3ccccc3c2Cl)s1	29.2*	-15.2%	63.8%	12.5%	114.9%	67.0*
COCC(=O)Nc1cc(C(=O)NCC(C)C)ccc1Cl	-2.4	23.4%	-6.5%	16.4%	12.4%	1.2
Fc1ccc(NC(=S)NNc2ncc(C(F)(F)F)cc2Cl)c(F)c1	21.4	-3.0%	5.6%	10.4µM*	9.28µM*	47.5*
CCOc1cccc(=O)c2c(C)n(C)c(C)c12	-1.4	-1.3%	-21.5%	?	?	-15.2
COc1ccc(Cn2ncc3c4sc(C)cc4n(C)c3c2=O)cc1F	4.0	.	.	.	.	14.3
C1=CC2c3ccccc3NC(c3ccncc3)C2C1 (centres undefined)	5.4	0.3%	-15.5%	13.1µM*	?	-15.3
COc1cc(CN2CCCC(CO)(Cc3ccccc3C)C2)cc2c1OCO2 (centres undefined)	-2.4	0.5%	-2.1%	?	?	-15.8
O=C(NNC(=O)c1ccccc1Br)c1cccs1	25.9*	16.5%	-0.3%	6.2%	68.5%	64.9*
Cc1ccc(S(=O)(=O)N2CCN=C2SC(C)c2ccccc2)cc1 (centres undefined)	7.7	-5.1%	6.7%	?	-4.3%	-5.3

Source: PubChem BioAssay
